Measurements published in PubChem BioAssay (NCATS).
Values joined by “and” are separate entries in the source; they are usually repeats but may differ in a detail not shown here. Equal values may be shown once. Results filed as inconclusive are left out. Entries that show only a call come without a potency. Some compounds were tested as several samples or in several runs, with calls that do not always agree. Values without a mark were called inactive. Active and inactive are the calls of the source. Calls follow the shape of the dose curve; as a rule, active = well fitted curve in the direction sought with a large enough effect; inconclusive = small, poorly fitted or top-dose-only effect, or another doubt; inactive = no such curve, though single readings can be large; an effect the other way counts as inactive or inconclusive.

Key:
[1] = test system: MCC-13; assay: qHTS assay to identify novel small-molecules to repurpose for Merkel cell carcinoma treatment (AID 1296009); settings: MCC and control cell lines, CellTiter-Glo viability, 72 h; series mostly up to 46 µM; also: nearly all actives have a fitted effect of over 60% in size
Outline: (§1)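 CellTiter-Glo luminescence after 72 hr compound exposure at 37 degree celsius gave cell viability. Libraries NPC and MIPE were run as 8- and 11-point dose responses; RLUs normalized to DMSO (negative) and no-cell (cytotoxicity) controls.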

[2] = test system: MCC-26; assay: as above; settings: MCC and control cell lines, CellTiter-Glo viability, 72 h; series mostly up to 46 µM
Outline: as §1

[3] = test system: UISO; assay: as above; settings: MCC and control cell lines, CellTiter-Glo viability, 72 h; series mostly up to 46 µM
Outline: as §1

[4] = test system: C33A; assay: Primary qHTS to identify gynecologic anti-cancer compounds using libraries of approved drugs and bioactive compounds (AID 1345084); settings: Gynecologic cancer cell panel viability, ATPlite luminescence, 48 h; series mostly up to 57.5 µM; also: nearly all actives have a fitted effect of over 55% in size
Outline: (§2)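 48 h compound exposure at 37 C, 5% CO2; five-point qHTS. ATPlite luminescence readout of cell ATP.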

[5] = test system: CAOV3; assay: as above; settings: Gynecologic cancer cell panel viability, ATPlite luminescence, 48 h; series mostly up to 57.5 µM
Outline: as §2

[6] = test system: CASKI; assay: as above; settings: Gynecologic cancer cell panel viability, ATPlite luminescence, 48 h; series mostly up to 57.5 µM
Outline: as §2

[7] = test system: Es-2; assay: as above; settings: Gynecologic cancer cell panel viability, ATPlite luminescence, 48 h; series mostly up to 57.5 µM
Outline: as §2

[8] = test system: HeLa; assay: as above; settings: Gynecologic cancer cell panel viability, ATPlite luminescence, 48 h; series mostly up to 57.5 µM
Outline: as §2

[9] = test system: Hek293T; assay: as above; settings: Gynecologic cancer cell panel viability, ATPlite luminescence, 48 h, control line for the selectivity index; series mostly up to 57.5 µM
Outline: as §2

[10] = test system: JEG-3; assay: as above; settings: Gynecologic cancer cell panel viability, ATPlite luminescence, 48 h; series mostly up to 57.5 µM
Outline: as §2

[11] = test system: OV90; assay: as above; settings: Gynecologic cancer cell panel viability, ATPlite luminescence, 48 h; series mostly up to 57.5 µM
Outline: as §2

[12] = test system: PA-1; assay: as above; settings: Gynecologic cancer cell panel viability, ATPlite luminescence, 48 h; series mostly up to 57.5 µM
Outline: as §2

[13] = test system: SKOV3; assay: as above; settings: Gynecologic cancer cell panel viability, ATPlite luminescence, 48 h; series mostly up to 57.5 µM
Outline: as §2

[14] = test system: Tov-21-G; assay: as above; settings: Gynecologic cancer cell panel viability, ATPlite luminescence, 48 h; series mostly up to 57.5 µM
Outline: as §2

[15] = test system: Tov112D; assay: as above; settings: Gynecologic cancer cell panel viability, ATPlite luminescence, 48 h; series mostly up to 57.5 µM
Outline: as §2

[16] = Drug repurposing screens with cells derived from glioblastoma tumor samples (AID 1345199); settings: GBM patient neurospheres viability, ATP luminescence, 48 h; for Potency: tumour line A; as to all read-outs here: nearly all actives have a fitted effect of over 40% in size
Outline: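 Primary testing used CD133+ neurospheres from four GBM patients, seven concentrations, 48 h exposure and ATP-based viability; confirmation added three slower-growing patient lines.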

[17] = test system: MKL-2; assay: qHTS assay to identify novel small-molecules to repurpose for Merkel cell carcinoma treatment (AID 1296009); settings: MCC and control cell lines, CellTiter-Glo viability, 72 h; series mostly up to 46 µM; also: nearly all actives have a fitted effect of over 60% in size
Outline: as §1

[18] = test system: WaGa; assay: as above; settings: MCC and control cell lines, CellTiter-Glo viability, 72 h; series mostly up to 46 µM
Outline: as §1

[19] = test system: MKL-1; assay: as above; settings: MCC and control cell lines, CellTiter-Glo viability, 72 h; series mostly up to 46 µM
Outline: as §1

[20] = test system: NIH3T3; assay: as above; settings: MCC and control cell lines, CellTiter-Glo viability, 72 h; at 44.8 µM (top of the series) unless noted
Outline: as §1

[21] = at 45.9 µM (top of the series), tumour line D
[22] = at 45.9 µM (top of the series), tumour line B
[23] = at 91.6 µM (top of the series), tumour line B
[24] = at 91.6 µM (top of the series), tumour line D
Potency is read from the fitted curve at half-maximal effect.

O=C(CCl)c1ccc(Cl)cc1Cl
Potency [1]: inactive | Potency [2]: inactive | Potency [3]: inactive | Potency [4]: inactive | Potency [5]: inactive | Potency [6]: inactive | Potency [7]: inactive | Potency [8]: inactive | Potency [9]: inactive | Potency [10]: inactive | Potency [11]: inactive | Potency [12]: inactive | Potency [13]: inactive | Potency [14]: inactive | Potency [15]: inactive | activity, negative = cell killing [16, 21]: -23.6%

COc1cc(CC(C)N)c(OC)cc1Br (configuration not stated)
Potency [17]: 3.18 µM (active) | Potency [18]: 50.4 µM (active) | Potency [7]: inactive | Potency [8]: 25.1 µM (active) | Potency [10]: inactive | Potency [11]: inactive | Potency [15]: inactive | activity, negative = cell killing [16, 22]: -9.73% | activity, negative = cell killing ([16]; at 108 µM (top of the series), tumour line B): -15.6% | Potency [16]: 35.5 µM (active) and 12.6 µM (active)

COc1ccc2c3c1O[C@H]1[C@@H](O)C=C[C@H]4[C@@H](C2)N(C)CC[C@@]341
Potency [1]: 23.8 µM (active) | Potency [19]: 10.7 µM (active) | Potency [17]: 2.12 µM (active) | Potency [3]: 15 µM (active) | Potency [18]: 5.34 µM (active) | Potency [6]: 31.6 µM (active) | activity, negative = cell killing [16, 23]: -11% | activity, negative = cell killing [16, 24]: -4.9% | Potency [16]: 44.7 µM (active)

CC(=O)OC1(c2ccccc2)CCN(CCc2ccccc2)CC1
Potency [19]: inactive | Potency [3]: 24.8 µM (active) | Potency [4]: inactive | Potency [7]: inactive | Potency [8]: inactive | Potency [9]: inactive | Potency [10]: inactive | Potency [12]: inactive | Potency [14]: inactive | Potency [15]: inactive

C=CCOC(Cn1ccnc1)c1ccc(Cl)cc1Cl (configuration not stated)
Potency [1]: inactive | Potency [2]: inactive | Potency [19]: inactive | Potency [18]: inactive | Potency [4]: inactive | Potency [5]: inactive | Potency [6]: inactive | Potency [7]: inactive | Potency [9]: inactive | Potency [10]: inactive | Potency [14]: inactive | Potency [15]: inactive | activity, negative = cell killing [16, 22]: -23.6% | activity, negative = cell killing [16, 21]: -33.6% | Potency [16]: 20 µM (active)

Cc1nnc2n1-c1sc(CCc3ccc(CC(C)C)cc3)cc1C(c1ccccc1Cl)=NC2C (configuration not stated)
Potency [2]: inactive | Potency [17]: 11.9 µM (active) | Potency [3]: 16.8 µM (active) | Potency [6]: inactive | Potency [10]: inactive | Potency [15]: inactive

CN(C)CCc1c[nH]c2ccc(O)cc12
Potency [1]: inactive | Potency [19]: inactive | outcome [20]: inactive [at 92 µM] | Potency [3]: 53.4 µM (active) | Potency [4]: inactive | Potency [6]: inactive | Potency [7]: inactive | Potency [8]: inactive | Potency [9]: inactive | Potency [10]: inactive | Potency [11]: inactive | Potency [12]: inactive | Potency [13]: inactive | Potency [14]: inactive | Potency [15]: inactive | activity, negative = cell killing [16, 23]: -5.09% | activity, negative = cell killing [16, 24]: -23.3%

NC1(c2ccccc2)CCCCC1
Potency [1]: inactive | Potency [2]: inactive | Potency [19]: inactive | Potency [3]: inactive | Potency [5]: inactive | Potency [6]: inactive | Potency [7]: inactive | Potency [9]: inactive | Potency [10]: inactive | Potency [11]: inactive | Potency [12]: inactive | Potency [14]: inactive | activity, negative = cell killing [16, 23]: -7.4% | Potency [16]: 63.1 µM (active)

C=CC[C@]1(O)CC[C@H]2[C@@H]3CCC4=CC(=O)CCC4=C3C=C[C@@]21C
Potency [1]: inactive | Potency [2]: inactive | Potency [19]: inactive | Potency [3]: inactive | Potency [5]: inactive | Potency [6]: inactive | Potency [7]: inactive | Potency [8]: inactive | Potency [9]: inactive | Potency [10]: inactive | Potency [12]: inactive | Potency [14]: inactive | Potency [15]: inactive | activity, negative = cell killing [16, 22]: -12.5% | Potency [16]: 17.8 µM (active)

CC1COC2(c3ccccc3Cl)c3cc(Cl)ccc3NC(=O)CN12 (configuration not stated)
Potency [1]: inactive | Potency [2]: inactive | Potency [19]: inactive | Potency [3]: inactive | Potency [4]: inactive | Potency [5]: inactive | Potency [6]: inactive | Potency [7]: inactive | Potency [8]: inactive | Potency [9]: inactive | Potency [10]: inactive | Potency [12]: inactive | Potency [13]: inactive | Potency [14]: inactive | Potency [15]: inactive
